Test results: PubChem BioAssay (NCI)
About 79,000 compounds went through this panel and 15% of them were active in at least one assay; those are over-represented in the sample as a whole. The source made the active and inactive calls. Cut-off read from the data, not from the text of the source: active = growth inhibition above about 70%; inactive = the rest.

Key:
[1] = NCI Yeast Anticancer Drug Screen. Data for the rad50 strain (AID 155);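 note: 0% = growth of vehicle-only cultures of the same strain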; settings: S. cerevisiae rad50 strain growth inhibition; at 50.0 µM; stronger effect = higher value
Method in brief: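 Readout: growth inhibition relative to vehicle-treated cultures. Compound exposure was carried out in a genetically defined yeast strain deficient in DNA damage repair.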

[2] = NCI Yeast Anticancer Drug Screen. Data for the mec2-1 strain (AID 157); settings: S. cerevisiae mec2-1 strain, at 50.0 µM, stronger effect = higher value
Method in brief: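 Strain: mec2-1 (DNA repair/cell cycle alteration). Compound exposure, then growth measured; inhibition expressed relative to vehicle.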

[3] = NCI Yeast Anticancer Drug Screen. Data for the sgs1 mgt1 strain (AID 161);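 note: 0% = growth of cultures given vehicle only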; settings: S. cerevisiae sgs1 mgt1 strain, at 50.0 µM, stronger effect = higher value
Method in brief: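 Genetically altered yeast, compound exposure, growth inhibition relative to vehicle.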

[4] = NCI Yeast Anticancer Drug Screen. Data for the cln2 rad14 strain (AID 165);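 note: 0% = growth equal to vehicle treated cultures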; settings: S. cerevisiae cln2 rad14 strain, at 50.0 µM, stronger effect = higher value
Method in brief: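 Compounds are applied to the cln2 rad14 yeast strain, and growth is then compared with that of vehicle-treated cultures to give inhibition.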

[5] = NCI Yeast Anticancer Drug Screen. Data for the bub3 strain (AID 167); settings: S. cerevisiae bub3 mutant strain, at 50.0 µM, stronger effect = higher value
Method in brief: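 Readout: yeast growth inhibition, expressed relative to vehicle-only wells. The test organism is a mutant strain from a panel with lesions in DNA repair or checkpoint genes.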

[6] = NCI Yeast Anticancer Drug Screen. Data for the mlh1 rad18 strain (AID 175); settings: S. cerevisiae mlh1 rad18 strain growth inhibition; at 50.0 µM; stronger effect = higher value
Method in brief: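 Read-out is yeast growth inhibition, calculated against vehicle-only controls. The compound was applied to a strain engineered with DNA damage repair alterations.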

Measured: growth inhibition

O=C(Cc1ccccc1)NCc1ccccc1Cl
inactive: [1] -1.05% | [2] 9.2% | [3] 5.65% | [4] 0.05% | [5] 9.75% | [6] 6.05%

CC(=O)COc1ccccc1-c1ccccc1
inactive: [1] 5.4% | [2] 8.55% | [3] 4.9% | [4] -34.8% | [5] 8.6% | [6] -14.7%

OC(CI)C1OCOC(CI)C1O (stereo not drawn)
inactive: [1] -11.7% | [2] 3.65% | [3] 10.7% | [4] -26.5% | [5] -3.75% | [6] 16.4%

O=c1[nH]c(=O)c2ncn(-c3ccc(Cl)cc3)c2[nH]1
inactive: [1] -7.35% | [2] -20.9% | [3] 7.1% | [4] -37.5% | [5] -24.4% | [6] -8.3%

CCOc1nc(C)cc(C(=O)OC)c1C#N
inactive: [1] 18.4% | [2] 15.7% | [3] 19.6% | [4] 17.4% | [5] 0.3% | [6] 2%

c1ccc(CN2CCc3ncnc(Nc4ccccc4)c3C2)cc1
inactive: [1] -13.4% | [2] 1.25% | [3] 5.5% | [4] -16.8% | [5] 4.75% | [6] -5.05%

O=C(c1ccc2c(c1)no[n+]2[O-])N(CCO)CCO
active: [4] 92.5%
inactive: [1] 58.8% | [2] 8.45% | [3] 47.1% | [5] 28.4% | [6] 19.9%

COC(=O)C(CC(=O)Nc1ccc(C)cc1)C(=O)C(=O)Nc1c(C(C)C)cccc1C(C)C (stereo not drawn)
inactive: [1] -43.4% | [2] -17.8% | [3] -7.5% | [4] 6.1% | [5] -9.9% | [6] -25.2%

C=CCN(CC=C)c1ccccc1
inactive: [1] 24.1% | [2] 5.6% | [3] 25.4% | [4] 19.2% | [5] 14.6% | [6] 34.4%

Cc1nc2ccccc2nc1C
inactive: [1] -15.2% | [2] -1.8% | [3] -8.85% | [4] 1.2% | [5] -2.35% | [6] 4.85%

CC(C)(C)[Si](C)(C)OCC1CCC(n2cnc3c(=O)[nH]cnc32)O1 (stereo not drawn)
inactive: [1] 14.7% | [2] -6.75% | [3] 7.6% | [4] -4.1% | [5] 12.8% | [6] -7.25%

CCOC1CCCCO1 (stereo not drawn)
inactive: [1] -24.5% | [2] -4.1% | [3] -13.4% | [4] 9.4% | [5] -13.8% | [6] -8.1%

CCOCC(Cl)C(OCC)OCC (stereo not drawn)
inactive: [1] 0.45% | [2] 6.5% | [3] -5.4% | [4] -20.1% | [5] 2.85% | [6] -1.1%

O=S(=O)(O)C(Cc1nc2ccccc2[nH]1)S(=O)(=O)OCCC1S(=O)(=O)OCCOS1(=O)=O (stereo not drawn)
inactive: [1] 0% | [2] -0.4% | [3] 29.5% | [4] -18.9% | [5] 13.1% | [6] -24.9%

CC(=N/O)/C(C)=C/c1ccccc1
inactive: [1] 10.1% | [2] 7.3% | [3] 1.4% | [4] 8.4% | [5] 6.25% | [6] 2.7%

CC(=S)N/C=C/c1c(C(=O)O)cc([N+](=O)[O-])cc1[N+](=O)[O-]
inactive: [1] -16.9% | [2] -27.7% | [3] 4.55% | [4] -12.8% | [5] -18.9% | [6] 4.7%

CC(=O)OC1[C@@H](OC(C)=O)[C@H](OC(C)=O)C2(CO2)[C@H](OC(C)=O)[C@H]1OC(C)=O (stereo partly drawn)
inactive: [1] -7.05% | [2] -4.45% | [3] -6.4% | [4] -29.6% | [5] -0.15% | [6] 12.8%

CCOc1cc2c(cc1C/C=C/c1ccc(OC)cc1)OCO2
inactive: [1] 26.4% | [2] 12.6% | [3] 37.4% | [4] -0.75% | [5] 41.8% | [6] 5.05%

NC(=O)NC12CC3CC(CC(C3)C1)C2
inactive: [1] 13.3% | [2] -5.8% | [3] 13.1% | [4] -0.75% | [5] 4.9% | [6] 2.75%

CCc1cccc(C(C)C)c1NC(=O)C(=O)C(Cc1nc2ccccc2[nH]c1=O)C(=O)OC (stereo not drawn)
inactive: [1] 37.8% | [2] 8.6% | [3] 3.85% | [4] -57.9% | [5] 2.4% | [6] 15.4%

Clc1ccccc1C(CI)c1ccccc1Cl
inactive: [1] 25.6% | [2] 9.75% | [3] 15.2% | [4] 13.4% | [5] -1.2% | [6] 10.1%

c1ccc2c(c1)CCC/C2=N\OCC1CO1 (stereo not drawn)
inactive: [1] -7.5% | [2] -28.4% | [3] -35.2% | [4] -3.1% | [5] -33.1% | [6] 7.05%

O=C1OC2CCCC[C@@H]2C2C[C@]34CCCCC3[C@@H](C(=O)O4)C12 (stereo partly drawn)
inactive: [1] 23.1% | [2] -6.85% | [3] 9.9% | [4] 15.6% | [5] 12% | [6] 42.7%

COc1cc(C2c3cc4c(c(OC(=O)c5ccncc5)c3CC3COC(=O)C32)OCO4)cc(OC)c1OC (stereo not drawn)
inactive: [1] 1.15% | [2] -11.6% | [3] 35.8% | [4] 15.8% | [5] 5.8% | [6] -0.05%

CNC(=O)c1ccccc1CC1(O)CCCC1
inactive: [1] -9.85% | [2] -15.5% | [3] -0.5% | [4] 8.5% | [5] -9.75% | [6] -25.1%

CC1(C)C(=O)/C=C\C(=O)C(C)(C)C2=CC=C(O2)C(C)(C)C(=O)C(Br)C(Br)C(=O)C(C)(C)C2=CC=C1O2 (stereo not drawn)
inactive: [1] -20.4% | [2] -18.1% | [3] -68.5% | [4] 5.6% | [5] -34.9% | [6] -27.6%

O=C(C[n+]1ccncc1)c1ccc2c(c1)CCCC2
inactive: [1] -8.7% | [2] 10.8% | [3] 14.7% | [4] -5.95% | [5] 46.1% | [6] 20.5%

CNc1nnnn1-c1ccccc1C
inactive: [1] -10.8% | [2] -3.55% | [3] -10.8% | [4] -86.5% | [5] -4.05% | [6] -8.05%

CCOC(=O)C(C(=O)OCC)(C(=O)C(F)(F)C(F)(F)C(F)(F)C(F)(F)C(=O)C(C(=O)OCC)(C(=O)OCC)c1ccccc1)c1ccccc1
inactive: [1] 3.75% | [2] 0% | [3] -3.7% | [4] -10.6% | [5] 7.75% | [6] 11.1%

COC(=O)C(O)(C(=O)OC)C1=C(N)C(=O)c2ccccc2C1=O
inactive: [1] 28.9% | [2] 17.1% | [3] 17.8% | [4] -5.4% | [5] 40.8% | [6] 28.3%

CC(C(OC(=O)C1c2ccccc2-c2ccccc21)c1ccccc1)N(C)C (stereo not drawn)
active: [1] 99.5% | [2] 75.8% | [3] 99.5% | [4] 91.4% | [5] 99.4% | [6] 99.2%

C[C@H](CCC(=O)NCCS(=O)(=O)O)[C@H]1CC[C@H]2[C@@H]3CC[C@@H]4C[C@H](O)CC[C@]4(C)[C@H]3CC[C@]12C
inactive: [1] 2.9% | [2] -21.1% | [3] 5.65% | [4] -9.3% | [5] -5.55% | [6] 14.8%

CCN(CC)C(=S)N=N/C(C)=C1/C=CC=CN1O
inactive: [1] 1.4% | [2] 0.4% | [3] 14.6% | [4] 13.6% | [5] 16.2%
active: [6] 74%

Nc1nc(N)c2nc(CNc3ccc(C(=O)NC(CCCNC(=O)c4ccccc4C(=O)O)C(=O)O)cc3)cnc2n1 (stereo not drawn)
inactive: [1] -14.1% | [2] 30.4% | [3] 7.6% | [4] -28.3% | [5] -37.9% | [6] -9.95%

CC(C)(O)C(F)(F)F
inactive: [1] 13.8% | [2] -5.85% | [3] 27.1% | [4] 12.2% | [5] -3.4% | [6] 25.5%

CC(=O)Nc1nc2c(s1)CCc1ccccc1-2
inactive: [1] 49.4% | [2] 13.8% | [3] 12.8% | [4] 5.6% | [5] 10.1% | [6] 15.2%

C1=Nc2ccccc2/C1=C/c1cccs1
inactive: [1] 35.5% | [2] 37% | [3] 12.1% | [4] -47.4% | [5] 13% | [6] 48.8%

O=C(Nc1ccccc1)c1cc(S(=O)(=O)n2cc[nH]c2=O)c(S)cc1Cl
inactive: [1] 9.5% | [2] 3.6% | [3] 5.1% | [4] -5.1% | [5] 2.65% | [6] 13.2%
